These results are taken from paper PMC7862700, “An all-to-all approach to the identification of sequence-specific readers for epigenetic DNA modifications on cytosine”.

Holding throughout (test): DAPPL (digital affinity profiling via proximity ligation, sequencing); 10 mM Tris-HCl pH 7.5, 50 mM NaCl, 1 mM DTT, 4% glycerol, room temperature, 30 min; GST-TFs on glutathione beads, 16-mer random dsDNA library, 0.1% formaldehyde crosslink after washing; high values mean tight binding
In one assay the target is T1, FEV (Homo sapiens, UniProt Q99581 1-238).
T1 sequence: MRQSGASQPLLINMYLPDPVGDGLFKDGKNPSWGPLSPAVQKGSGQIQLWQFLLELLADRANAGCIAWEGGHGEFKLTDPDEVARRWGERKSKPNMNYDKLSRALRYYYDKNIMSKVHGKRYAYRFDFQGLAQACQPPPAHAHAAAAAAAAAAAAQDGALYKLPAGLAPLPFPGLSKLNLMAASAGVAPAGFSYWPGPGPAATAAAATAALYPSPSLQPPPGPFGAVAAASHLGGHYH
The conditions noted are these: protein: recombinant; tags: N-terminal GST; dsDNA, one strand shown. Summed up:
(§1)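 Binding signal is each hexamer's read frequency for a factor divided by its frequency in the tag-only sample. The factors were GST-fused human transcription factors from yeast, captured on glutathione beads, DNA-barcoded and pooled with that sample. Pools were incubated with 200 nmole of a random double-stranded 16-mer DNA library in Tris/NaCl/DTT/glycerol buffer at room temperature for 30 min, then washed, crosslinked with 0.1% formaldehyde, proximity-ligated with BsaI/T4 ligase (1 h, 37 °C), PCR-amplified and sequenced on an Illumina NextSeq500.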

A further assay has as its target ETV5 (Homo sapiens, UniProt P41161 1-510). The conditions noted are these: protein: recombinant; tags: N-terminal GST; dsDNA, one strand shown. Summed up: as §1
A further assay deals with HSF1 (Homo sapiens, UniProt Q00613 1-529). Conditions: protein: recombinant; tags: N-terminal GST; chain copies: 3; dsDNA, one strand shown. The method, boiled down:
as §1

A further assay concerns the target T2, SPIC (Homo sapiens, UniProt Q8N5J4 1-248).
T2 sequence: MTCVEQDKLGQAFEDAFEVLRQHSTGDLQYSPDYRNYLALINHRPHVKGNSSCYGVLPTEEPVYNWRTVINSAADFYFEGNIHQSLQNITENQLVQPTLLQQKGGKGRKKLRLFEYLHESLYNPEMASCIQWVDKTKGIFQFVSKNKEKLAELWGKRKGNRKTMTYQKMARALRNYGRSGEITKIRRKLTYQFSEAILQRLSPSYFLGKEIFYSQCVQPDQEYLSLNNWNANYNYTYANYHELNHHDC
Conditions: protein: recombinant; tags: N-terminal GST; dsDNA, one strand shown. Summed up:
as §1

The target in a further assay is ELF4 (Homo sapiens, UniProt Q99607 1-663). Conditions: protein: recombinant; tags: N-terminal GST; dsDNA, one strand shown. Summed up: as §1
Chain of ELF4 (Q99607 whole entry): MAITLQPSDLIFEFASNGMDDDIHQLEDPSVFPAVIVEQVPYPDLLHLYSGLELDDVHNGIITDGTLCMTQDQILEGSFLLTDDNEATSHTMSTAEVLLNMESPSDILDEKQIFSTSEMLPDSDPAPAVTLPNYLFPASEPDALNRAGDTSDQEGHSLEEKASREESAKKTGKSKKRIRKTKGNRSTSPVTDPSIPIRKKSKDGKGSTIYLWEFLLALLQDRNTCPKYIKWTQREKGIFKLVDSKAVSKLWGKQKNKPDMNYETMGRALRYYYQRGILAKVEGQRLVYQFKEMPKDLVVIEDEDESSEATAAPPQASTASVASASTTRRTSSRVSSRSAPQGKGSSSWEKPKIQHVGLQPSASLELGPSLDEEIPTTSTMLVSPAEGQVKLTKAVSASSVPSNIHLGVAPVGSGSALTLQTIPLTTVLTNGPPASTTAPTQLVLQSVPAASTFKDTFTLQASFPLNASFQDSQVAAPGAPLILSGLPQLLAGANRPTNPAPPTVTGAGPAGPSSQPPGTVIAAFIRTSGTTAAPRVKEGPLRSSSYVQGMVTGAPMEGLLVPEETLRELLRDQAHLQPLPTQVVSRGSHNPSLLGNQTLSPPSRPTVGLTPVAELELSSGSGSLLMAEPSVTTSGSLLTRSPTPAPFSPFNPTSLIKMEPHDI
The target of the next assay is T3, ELK4 (Homo sapiens, UniProt P28324-2 1-405).
T3 sequence: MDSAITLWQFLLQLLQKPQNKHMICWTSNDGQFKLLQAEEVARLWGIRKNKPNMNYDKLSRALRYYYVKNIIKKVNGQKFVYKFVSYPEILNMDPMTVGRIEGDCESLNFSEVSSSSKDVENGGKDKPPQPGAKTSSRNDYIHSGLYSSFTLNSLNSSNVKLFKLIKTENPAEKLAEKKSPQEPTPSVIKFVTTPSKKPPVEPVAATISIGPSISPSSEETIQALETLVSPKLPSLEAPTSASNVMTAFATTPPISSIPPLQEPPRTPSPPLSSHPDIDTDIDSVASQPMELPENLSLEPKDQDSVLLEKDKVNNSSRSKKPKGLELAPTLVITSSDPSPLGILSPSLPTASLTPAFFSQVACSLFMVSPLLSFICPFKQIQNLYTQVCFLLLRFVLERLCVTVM
Conditions: protein: recombinant; tags: N-terminal GST; dsDNA, one strand shown. Summed up:
as §1

Another assay has as its target T4, ETV2 (Homo sapiens, UniProt O00321 1-342).
T4 sequence: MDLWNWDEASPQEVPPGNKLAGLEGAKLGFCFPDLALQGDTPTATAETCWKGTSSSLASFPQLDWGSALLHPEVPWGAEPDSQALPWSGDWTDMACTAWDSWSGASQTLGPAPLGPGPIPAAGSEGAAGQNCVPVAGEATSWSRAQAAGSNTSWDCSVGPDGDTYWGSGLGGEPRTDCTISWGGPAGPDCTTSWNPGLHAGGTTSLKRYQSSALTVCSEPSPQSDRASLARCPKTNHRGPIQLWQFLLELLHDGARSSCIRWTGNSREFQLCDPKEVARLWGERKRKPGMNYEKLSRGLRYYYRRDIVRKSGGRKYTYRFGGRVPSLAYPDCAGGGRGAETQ
The conditions noted are these: protein: recombinant; tags: N-terminal GST; dsDNA, one strand shown. The method, boiled down:
as §1

A further assay concerns the target T5, ELF3 (Homo sapiens, UniProt P78545 1-371).
T5 sequence: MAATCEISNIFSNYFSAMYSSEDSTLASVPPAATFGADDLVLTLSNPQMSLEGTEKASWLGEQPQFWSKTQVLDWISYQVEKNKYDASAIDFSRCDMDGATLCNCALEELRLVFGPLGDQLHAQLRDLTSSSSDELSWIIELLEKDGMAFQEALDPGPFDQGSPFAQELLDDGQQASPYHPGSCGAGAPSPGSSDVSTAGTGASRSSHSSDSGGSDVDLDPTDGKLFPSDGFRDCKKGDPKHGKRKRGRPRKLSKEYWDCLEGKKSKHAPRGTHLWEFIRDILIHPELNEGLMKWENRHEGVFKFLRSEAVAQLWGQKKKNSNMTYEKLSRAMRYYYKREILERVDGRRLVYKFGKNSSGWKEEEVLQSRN
Conditions: protein: recombinant; tags: N-terminal GST; dsDNA, one strand shown. Summed up: as §1

For the next assay, the target named is CRX (Homo sapiens, UniProt O43186 1-299). Conditions: protein: recombinant; tags: N-terminal GST; dsDNA, one strand shown. The method, boiled down:
as §1

A further assay addresses ETV1 (Homo sapiens, UniProt P50549 1-477). The conditions noted are these: protein: recombinant; tags: N-terminal GST; dsDNA, one strand shown. The method, boiled down: as §1
In another assay the target is T6, ERF (Homo sapiens, UniProt P50548 1-548).
T6 sequence: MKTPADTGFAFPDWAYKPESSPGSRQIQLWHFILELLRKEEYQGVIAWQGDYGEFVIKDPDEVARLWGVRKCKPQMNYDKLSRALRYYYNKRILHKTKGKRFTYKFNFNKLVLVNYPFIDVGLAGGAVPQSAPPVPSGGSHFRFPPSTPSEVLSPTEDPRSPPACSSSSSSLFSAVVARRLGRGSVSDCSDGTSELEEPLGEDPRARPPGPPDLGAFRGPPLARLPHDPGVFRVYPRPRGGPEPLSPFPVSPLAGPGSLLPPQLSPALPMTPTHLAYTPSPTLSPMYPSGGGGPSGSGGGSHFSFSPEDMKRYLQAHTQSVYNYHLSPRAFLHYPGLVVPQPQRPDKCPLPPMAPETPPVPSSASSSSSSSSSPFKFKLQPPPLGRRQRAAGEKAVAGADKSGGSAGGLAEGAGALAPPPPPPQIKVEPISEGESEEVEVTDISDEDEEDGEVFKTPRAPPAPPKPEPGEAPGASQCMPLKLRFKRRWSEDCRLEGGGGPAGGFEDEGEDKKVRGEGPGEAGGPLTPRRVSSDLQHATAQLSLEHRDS
The conditions noted are these: protein: recombinant; tags: N-terminal GST; dsDNA, one strand shown. The method, boiled down: as §1

The target in the next assay is T7, ETV3L (Homo sapiens, UniProt Q6ZN32 1-361).
T7 sequence: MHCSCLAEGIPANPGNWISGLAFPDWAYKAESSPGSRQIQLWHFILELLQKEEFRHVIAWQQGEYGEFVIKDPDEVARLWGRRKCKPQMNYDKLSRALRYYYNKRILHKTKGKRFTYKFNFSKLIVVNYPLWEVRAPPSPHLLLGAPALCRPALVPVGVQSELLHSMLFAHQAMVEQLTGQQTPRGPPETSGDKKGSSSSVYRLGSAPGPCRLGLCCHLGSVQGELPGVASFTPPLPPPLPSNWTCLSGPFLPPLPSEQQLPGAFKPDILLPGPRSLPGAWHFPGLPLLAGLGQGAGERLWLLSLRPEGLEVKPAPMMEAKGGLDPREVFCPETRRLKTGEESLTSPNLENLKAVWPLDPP
Conditions: protein: recombinant; tags: N-terminal GST; dsDNA, one strand shown. Summed up: as §1

For the next assay, the target named is T8, ETS2 (Homo sapiens, UniProt P15036 1-469).
T8 sequence: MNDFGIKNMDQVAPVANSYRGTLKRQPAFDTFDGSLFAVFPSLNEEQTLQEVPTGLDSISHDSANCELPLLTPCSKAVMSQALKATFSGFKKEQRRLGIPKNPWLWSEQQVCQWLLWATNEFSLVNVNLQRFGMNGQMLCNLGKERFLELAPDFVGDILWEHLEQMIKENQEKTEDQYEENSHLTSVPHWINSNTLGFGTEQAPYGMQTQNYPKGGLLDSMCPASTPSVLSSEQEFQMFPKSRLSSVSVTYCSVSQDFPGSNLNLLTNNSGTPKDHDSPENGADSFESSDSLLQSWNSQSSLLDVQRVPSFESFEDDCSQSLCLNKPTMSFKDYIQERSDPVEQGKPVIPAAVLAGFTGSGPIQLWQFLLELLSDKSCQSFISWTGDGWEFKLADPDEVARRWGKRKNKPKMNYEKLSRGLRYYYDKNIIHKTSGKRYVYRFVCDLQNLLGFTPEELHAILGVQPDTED
The conditions noted are these: protein: recombinant; tags: N-terminal GST; dsDNA, one strand shown. The method, boiled down:
as §1

The target in another assay is T9, SPDEF (Homo sapiens, UniProt O95238 1-335).
T9 sequence: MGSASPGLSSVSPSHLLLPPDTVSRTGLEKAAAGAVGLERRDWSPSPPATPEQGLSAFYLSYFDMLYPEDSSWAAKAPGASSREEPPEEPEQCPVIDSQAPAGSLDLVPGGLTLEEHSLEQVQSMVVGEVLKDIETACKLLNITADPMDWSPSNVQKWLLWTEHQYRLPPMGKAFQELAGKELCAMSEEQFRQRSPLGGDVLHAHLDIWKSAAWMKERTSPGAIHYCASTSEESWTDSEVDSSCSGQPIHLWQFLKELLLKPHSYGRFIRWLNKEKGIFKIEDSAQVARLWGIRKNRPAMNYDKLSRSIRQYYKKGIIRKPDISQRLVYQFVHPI
The conditions noted are these: protein: recombinant; tags: N-terminal GST; dsDNA, one strand shown. The method, boiled down: as §1

A further assay addresses T10, ETV7 (Homo sapiens, UniProt Q9Y603 1-341).
T10 sequence: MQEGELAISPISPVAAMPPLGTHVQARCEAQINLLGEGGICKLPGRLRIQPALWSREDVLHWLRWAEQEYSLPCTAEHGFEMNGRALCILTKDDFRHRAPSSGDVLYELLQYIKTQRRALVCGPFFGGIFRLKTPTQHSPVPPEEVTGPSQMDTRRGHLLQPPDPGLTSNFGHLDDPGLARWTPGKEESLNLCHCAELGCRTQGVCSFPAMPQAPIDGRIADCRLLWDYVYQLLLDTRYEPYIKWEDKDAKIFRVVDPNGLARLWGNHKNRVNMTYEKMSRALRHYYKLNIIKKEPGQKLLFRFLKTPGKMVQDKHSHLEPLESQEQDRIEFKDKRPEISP
The conditions noted are these: protein: recombinant; tags: N-terminal GST; dsDNA, one strand shown. The method, boiled down:
as §1

Another assay concerns the target T11, ELF5 (Homo sapiens, UniProt Q9UKW6-2 1-255).
T11 sequence: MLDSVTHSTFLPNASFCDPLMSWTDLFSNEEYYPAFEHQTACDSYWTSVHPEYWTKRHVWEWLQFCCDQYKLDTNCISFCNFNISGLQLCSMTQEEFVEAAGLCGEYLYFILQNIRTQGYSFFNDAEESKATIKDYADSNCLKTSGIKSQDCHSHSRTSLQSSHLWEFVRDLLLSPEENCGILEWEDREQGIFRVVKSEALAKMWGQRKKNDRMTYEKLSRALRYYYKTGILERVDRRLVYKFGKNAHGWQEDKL
Conditions: protein: recombinant; tags: N-terminal GST; dsDNA, one strand shown. Summed up:
as §1

The target in a further assay is T12, ETV3 (Homo sapiens, UniProt P41162-2 1-143).
T12 sequence: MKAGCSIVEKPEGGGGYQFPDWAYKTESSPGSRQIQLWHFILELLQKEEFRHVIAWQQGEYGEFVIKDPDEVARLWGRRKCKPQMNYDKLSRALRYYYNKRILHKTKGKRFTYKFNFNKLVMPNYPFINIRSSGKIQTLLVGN
The conditions noted are these: protein: recombinant; tags: N-terminal GST; dsDNA, one strand shown. Summed up:
as §1

A further assay has as its target ETV6 (Homo sapiens, UniProt P41212 1-452). Conditions: protein: recombinant; tags: N-terminal GST; dsDNA, one strand shown. Summed up:
as §1

Chain of HSF1 (Q00613 whole entry): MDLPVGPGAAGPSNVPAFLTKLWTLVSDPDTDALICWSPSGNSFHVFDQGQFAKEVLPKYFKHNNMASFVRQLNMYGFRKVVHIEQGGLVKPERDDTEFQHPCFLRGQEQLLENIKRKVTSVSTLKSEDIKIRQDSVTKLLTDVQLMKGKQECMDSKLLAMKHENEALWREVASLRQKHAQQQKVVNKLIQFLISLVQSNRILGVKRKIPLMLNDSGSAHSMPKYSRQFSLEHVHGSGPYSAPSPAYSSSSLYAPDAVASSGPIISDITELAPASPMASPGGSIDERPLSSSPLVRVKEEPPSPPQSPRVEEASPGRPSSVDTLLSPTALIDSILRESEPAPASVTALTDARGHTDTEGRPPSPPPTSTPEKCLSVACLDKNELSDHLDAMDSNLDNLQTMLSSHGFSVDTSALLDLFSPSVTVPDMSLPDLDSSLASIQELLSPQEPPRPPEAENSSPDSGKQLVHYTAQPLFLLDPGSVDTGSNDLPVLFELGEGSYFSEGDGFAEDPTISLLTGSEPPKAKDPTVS
Chain of ETV6 (P41212 whole entry): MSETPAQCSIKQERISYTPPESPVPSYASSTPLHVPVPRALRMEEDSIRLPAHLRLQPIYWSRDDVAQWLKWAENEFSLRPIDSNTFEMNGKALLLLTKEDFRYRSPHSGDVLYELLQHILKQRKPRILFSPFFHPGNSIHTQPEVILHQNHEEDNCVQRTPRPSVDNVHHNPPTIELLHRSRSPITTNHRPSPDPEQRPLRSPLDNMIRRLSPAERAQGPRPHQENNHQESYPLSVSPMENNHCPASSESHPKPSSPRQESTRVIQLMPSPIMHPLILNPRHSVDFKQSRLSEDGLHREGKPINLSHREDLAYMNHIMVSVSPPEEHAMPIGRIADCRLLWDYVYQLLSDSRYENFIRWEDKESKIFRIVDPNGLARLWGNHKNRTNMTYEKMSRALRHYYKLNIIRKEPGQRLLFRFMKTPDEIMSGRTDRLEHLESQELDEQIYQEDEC
Chain of ETV1 (P50549 whole entry): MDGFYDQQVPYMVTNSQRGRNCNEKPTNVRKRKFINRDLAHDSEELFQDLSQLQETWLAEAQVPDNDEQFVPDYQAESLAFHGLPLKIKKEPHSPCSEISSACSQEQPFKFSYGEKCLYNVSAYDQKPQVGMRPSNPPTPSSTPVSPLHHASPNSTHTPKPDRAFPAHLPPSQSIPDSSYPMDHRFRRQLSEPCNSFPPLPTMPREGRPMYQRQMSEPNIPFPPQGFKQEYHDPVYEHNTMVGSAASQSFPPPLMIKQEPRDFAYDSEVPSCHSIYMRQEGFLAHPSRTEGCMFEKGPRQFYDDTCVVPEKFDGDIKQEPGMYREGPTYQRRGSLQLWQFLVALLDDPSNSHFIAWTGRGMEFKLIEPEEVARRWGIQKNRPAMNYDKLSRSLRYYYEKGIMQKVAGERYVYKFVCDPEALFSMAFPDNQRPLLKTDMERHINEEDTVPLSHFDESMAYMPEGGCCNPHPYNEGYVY
Chain of ETV5 (P41161 whole entry): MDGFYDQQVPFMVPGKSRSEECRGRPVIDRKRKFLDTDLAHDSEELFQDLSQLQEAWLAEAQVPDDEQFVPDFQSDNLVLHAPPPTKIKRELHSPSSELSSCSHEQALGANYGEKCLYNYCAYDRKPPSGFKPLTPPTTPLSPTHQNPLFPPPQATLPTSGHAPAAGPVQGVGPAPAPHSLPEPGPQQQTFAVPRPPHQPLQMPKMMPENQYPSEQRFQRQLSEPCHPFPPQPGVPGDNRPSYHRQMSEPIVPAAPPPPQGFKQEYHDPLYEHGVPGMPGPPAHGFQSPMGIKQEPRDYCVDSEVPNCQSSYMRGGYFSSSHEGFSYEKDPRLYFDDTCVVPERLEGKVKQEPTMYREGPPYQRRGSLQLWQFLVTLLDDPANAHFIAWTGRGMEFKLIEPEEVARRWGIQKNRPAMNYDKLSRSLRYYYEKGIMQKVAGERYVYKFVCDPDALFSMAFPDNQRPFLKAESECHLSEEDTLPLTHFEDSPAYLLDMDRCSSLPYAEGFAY
Chain of CRX (O43186 whole entry): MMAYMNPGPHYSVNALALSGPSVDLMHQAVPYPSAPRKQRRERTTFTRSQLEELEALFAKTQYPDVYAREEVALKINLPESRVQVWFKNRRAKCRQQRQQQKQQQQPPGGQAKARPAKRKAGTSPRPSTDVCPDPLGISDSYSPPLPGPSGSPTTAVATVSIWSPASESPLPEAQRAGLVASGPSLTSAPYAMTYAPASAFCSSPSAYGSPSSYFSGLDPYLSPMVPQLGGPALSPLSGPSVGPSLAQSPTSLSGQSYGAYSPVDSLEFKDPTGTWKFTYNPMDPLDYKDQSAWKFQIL

Turning to AGTATT, the binding signal is 1.14 fold enrichment (6-mer frequency, TF over GST control) in the assay with FEV; 1.2 fold enrichment (6-mer frequency, TF over GST control) in the assay with ETV5; 1.35 fold enrichment (6-mer frequency, TF over GST control) with HSF1; 1.22 fold enrichment (6-mer frequency, TF over GST control) with SPIC; 1.16 fold enrichment (6-mer frequency, TF over GST control) with ELF4; 1.17 fold enrichment (6-mer frequency, TF over GST control) with ELK4. In addition, the binding signal was 1.07 fold enrichment (6-mer frequency, TF over GST control) with ETV2; 1.17 fold enrichment (6-mer frequency, TF over GST control) in the assay with ELF3; 1.57 fold enrichment (6-mer frequency, TF over GST control) in the assay with CRX; 1.19 fold enrichment (6-mer frequency, TF over GST control) with ETV1; 1.3 fold enrichment (6-mer frequency, TF over GST control) with ERF; 1.22 fold enrichment (6-mer frequency, TF over GST control) with ETV3L. Moreover, the binding signal with ETS2 is 1.17 fold enrichment (6-mer frequency, TF over GST control); with SPDEF, 1.05 fold enrichment (6-mer frequency, TF over GST control); with ETV7, 1.3 fold enrichment (6-mer frequency, TF over GST control); in the assay with ELF5, 1.27 fold enrichment (6-mer frequency, TF over GST control); in the assay with ETV3, 1.19 fold enrichment (6-mer frequency, TF over GST control); with ETV6, 1.32 fold enrichment (6-mer frequency, TF over GST control).
